In PubChem BioAssay (NCI) one finds growth data, which are given here for seven compounds.

Compounds without any hit were thinned out: in the full panel of roughly 83,000, 20% have a hit.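 A percent growth of 40 corresponds to 60% growth inhibition; 0 means no net growth; -100 means all cells died. Active threshold: below 10.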 A number with no mark means an inactive call. The source made the active and inactive calls.

Common to all, as to assay: NCI-60 one-dose screen, 48 h (100 = growth as untreated, 0 = no growth, -100 = all killed)
In one experiment the test system is DU-145 prostate. The following applies: 10 µM unless noted.
Another experiment deals with K-562 leukemia. The conditions noted are these: 10 µM unless noted.
In a further experiment the test system is MALME-3M melanoma. The following applies: 10 µM unless noted.
Another experiment has as its system MDA-MB-231 breast. The following applies: 10 µM unless noted.
The next experiment has as its system RXF 393 renal. The following applies: 10 µM unless noted.
For another experiment, the system named is SF-268 CNS. The conditions noted are these: 10 µM unless noted.
A further experiment has as its system SF-295 CNS. The following applies: 10 µM unless noted.
The next experiment deals with SF-539 CNS. The conditions noted are these: 10 µM unless noted.
For another experiment, the system named is UACC-257 melanoma. The conditions noted are these: 10 µM unless noted.
Another experiment has as its system M14 melanoma. The conditions noted are these: 10 µM unless noted.
Another experiment concerns HCT-15 colon. The following applies: 10 µM unless noted.
The test system of another experiment is HT29 colon. The following applies: 10 µM unless noted.
In another experiment the test system is SNB-19 CNS. The following applies: 10 µM unless noted.
The next experiment concerns U251 CNS. The conditions noted are these: 10 µM unless noted.
A further experiment deals with PC-3 prostate. The conditions noted are these: 10 µM unless noted.
A further experiment concerns SK-MEL-5 melanoma. The following applies: 10 µM unless noted.
A further experiment has as its system UACC-62 melanoma. The following applies: 10 µM unless noted.
The subject of a further experiment is LOX IMVI melanoma. The following applies: 10 µM.
For a further experiment, the system named is SK-MEL-28 melanoma. The following applies: 10 µM unless noted.

Regarding `COc1ccc(/C=C/c2nc3ccccc3c(=O)n2CC(=O)Nc2ccc(Cl)cc2)cc1`, the growth in the experiment on DU-145 prostate was 65.9%; with K-562 leukemia it was 66.6%; in the experiment with MALME-3M melanoma, 76.3%; in the experiment with MDA-MB-231 breast, 48.8%; in the experiment with RXF 393 renal it was 48.5%; with SF-268 CNS, 61.4%. In addition, the growth is 53% in the experiment on SF-295 CNS; -13% (active) in the experiment with SF-539 CNS; 92.3% with UACC-257 melanoma; 77.8% in the experiment with M14 melanoma; 75.2% with HCT-15 colon; 38.7% with HT29 colon. The growth in the experiment on SNB-19 CNS was 77.4%; in the experiment with U251 CNS, 10.9%; in the experiment with PC-3 prostate, 48.3%; in the experiment with SK-MEL-5 melanoma, 89%; in the experiment with UACC-62 melanoma, 73.3%; with LOX IMVI melanoma it was 36.5%. Moreover, the growth with SK-MEL-28 melanoma is 93%.
`Cc1ccc([C@H]2C(C(=O)c3ccc(Cl)cc3)C3(N[C@@H]2c2ccccc2)C(=O)Nc2ccc(Br)cc23)cc1` (stereo partly drawn): the growth in the experiment with DU-145 prostate is 82.5%; with K-562 leukemia it was 26.6%; with MALME-3M melanoma it was 92.2%; with MDA-MB-231 breast, 49.7%; in the experiment with RXF 393 renal it was 33.6%; in the experiment on SF-268 CNS, 100%. The growth is 52.4% in the experiment with SF-295 CNS; 79.7% in the experiment on SF-539 CNS; 71.6% with UACC-257 melanoma; 44.3% with M14 melanoma; 50.8% in the experiment on HCT-15 colon; 7.2% (active) in the experiment with HT29 colon. For the same compound, the growth with SNB-19 CNS was 66.5%; with U251 CNS it was 47.9%; with PC-3 prostate, 16.7%; with SK-MEL-5 melanoma it was 88%; in the experiment with UACC-62 melanoma it was 45.9%; in the experiment on LOX IMVI melanoma it was 35.9%. Moreover, the growth in the experiment with SK-MEL-28 melanoma was 77.9%.
Turning to `CC12CC[C@@H]3[C@]4(C)COC(c5cn[nH]c5-c5cccc(Br)c5)O[C@@H]4CC[C@@]3(C)[C@@H]1CC(C1=CCOC1=O)O2` (stereo partly drawn), the growth in the experiment on DU-145 prostate was 53.5%; with K-562 leukemia, 15%; in the experiment with MALME-3M melanoma, 37.7%; with MDA-MB-231 breast, 35.1%; in the experiment with RXF 393 renal, 6.19% (active); in the experiment on SF-268 CNS, 47%. For the same compound, the growth with SF-295 CNS is 34.9%; in the experiment with SF-539 CNS it was 54.8%; with UACC-257 melanoma, 41.8%; in the experiment with M14 melanoma, 22.3%; with HCT-15 colon, 23.3%; in the experiment on HT29 colon, 23.2%. Moreover, the growth in the experiment with SNB-19 CNS is 51.2%; in the experiment with U251 CNS it was 32.1%; in the experiment with PC-3 prostate it was 12.9%; with SK-MEL-5 melanoma, 3.56% (active); in the experiment with UACC-62 melanoma, 20.9%; with LOX IMVI melanoma it was -8.01% (active). For the same compound, in the experiment with SK-MEL-28 melanoma, the growth is 34%.
`Cc1sc2c(c1C)C(c1ccc(Cl)cc1)=N[C@@H](CC(=O)NCCCCCNC(=O)COc1ccc(C3CCC(=O)NC3=O)cc1)c1nnc(C)n1-2` (stereo partly drawn): the growth with DU-145 prostate was 88.5%; in the experiment with K-562 leukemia, 28.4%; in the experiment on MALME-3M melanoma it was 13%; in the experiment with MDA-MB-231 breast it was 5.01% (active); with RXF 393 renal, 45.3%; in the experiment on SF-268 CNS, 65.4%. For the same compound, the growth in the experiment with SF-295 CNS is 9.91% (active); with SF-539 CNS it was 23.1%; in the experiment with UACC-257 melanoma it was 49.3%; with M14 melanoma, 17.6%; in the experiment with HCT-15 colon, 33%; in the experiment on HT29 colon, 13%. In addition, the growth in the experiment with SNB-19 CNS is 23.8%; in the experiment with U251 CNS, 45.2%; with PC-3 prostate, 11.3%; in the experiment with SK-MEL-5 melanoma, -13.4% (active); in the experiment on UACC-62 melanoma, 3.07% (active); in the experiment on LOX IMVI melanoma, 11.3%. Besides, the growth in the experiment with SK-MEL-28 melanoma is 48.3%.
With `CN1C(=O)/C(=C/c2ccc(C(=O)Nc3ncc(Cc4ccc(Cl)cc4Cl)s3)cc2)SC1=S`, the growth with DU-145 prostate was 30.7%; with K-562 leukemia, 24.3%; in the experiment with MALME-3M melanoma, 23.1%; in the experiment with MDA-MB-231 breast, 43.6%; in the experiment with RXF 393 renal, 30.9%; with SF-268 CNS, 47%. Besides, the growth is 10.8% with SF-295 CNS; 36.9% in the experiment with SF-539 CNS; 33.1% with UACC-257 melanoma; 11.6% with M14 melanoma; 25.7% in the experiment with HCT-15 colon; 19.7% in the experiment with HT29 colon. Moreover, the growth with SNB-19 CNS was 66.6%; with U251 CNS it was 72.7%; with PC-3 prostate it was 38.9%; in the experiment on SK-MEL-5 melanoma, 17.1%; with UACC-62 melanoma, 8.83% (active); with LOX IMVI melanoma, 29.7%. Further, in the experiment on SK-MEL-28 melanoma, the growth is 41%.
Consider `CN(C)CCOc1ccc(C(=O)C2[C@H](c3ccc(Cl)cc3)[C@@H](c3ccccc3)NC23C(=O)Nc2ccc(Br)cc23)cc1` (stereo partly drawn), for which the growth with DU-145 prostate was 14.3%; with K-562 leukemia it was -32.3% (active); in the experiment with MALME-3M melanoma it was -50.2% (active); in the experiment with MDA-MB-231 breast, -20.5% (active); in the experiment with RXF 393 renal it was -0.638% (active); in the experiment on SF-268 CNS it was 41.8%. The growth is -53.4% (active) in the experiment with SF-295 CNS; 13% in the experiment with SF-539 CNS; 53.8% with UACC-257 melanoma; -71.5% (active) with M14 melanoma; -81.5% (active) with HCT-15 colon; -85.7% (active) in the experiment on HT29 colon. Moreover, the growth with SNB-19 CNS is 54.1%; with U251 CNS, -93.2% (active); in the experiment on PC-3 prostate, -3.48% (active); in the experiment on SK-MEL-5 melanoma it was -16.1% (active); in the experiment with UACC-62 melanoma, 43.3%; in the experiment on LOX IMVI melanoma, -100% (active). Further, the growth with SK-MEL-28 melanoma is 37.6%.
In the case of `CC(/C=C1\SC(=S)N(CCCC(=O)NC(CC(C)C)C(=O)O)C1=O)=C\c1ccccc1` (stereo not drawn), the growth with DU-145 prostate is 98.7%; in the experiment with K-562 leukemia, 82.8%; in the experiment on MALME-3M melanoma, 104%; with MDA-MB-231 breast it was 99.8%; in the experiment on RXF 393 renal it was 96.2%; in the experiment with SF-268 CNS it was 100%. In addition, the growth with SF-295 CNS was 97.4%; in the experiment with SF-539 CNS it was 96%; in the experiment on UACC-257 melanoma, 104%; in the experiment with M14 melanoma, 78.6%; in the experiment on HCT-15 colon it was 98.6%; in the experiment with HT29 colon, 119%. The growth was 93.8% with SNB-19 CNS; 79.6% in the experiment with U251 CNS; 55.9% with PC-3 prostate; 88.1% with SK-MEL-5 melanoma; 76% in the experiment with UACC-62 melanoma; 53.2% in the experiment with LOX IMVI melanoma. Further, the growth in the experiment on SK-MEL-28 melanoma was 94.8%.
